We go through 104 compounds from ChEMBL document CHEMBL4513216, “Probing the Open Global Health Chemical Diversity Library for Multistage-Active Starting Points for Next-Generation Antimalarials” (ACS Infect Dis, 2020).

The campaign covered roughly 69,000 compounds. About 8,600 (12%) showed an effect of 50% or more. The entries come from a sample that favours strong results as a whole.

The test concerns Plasmodium berghei. Briefly: Screen against P. berghei liver stage (PbLuc), transformed with Luciferase, at 10uM. It counts as functional, HepG2. Conditions: tested at 10 uM.
Turning to `COCCNC(=O)CN(C)CCn1nc2ccccn2c1=O`, the INHIBITION was 23.8%.
As for `Cc1noc(C[C@@H]2COC[C@H]3CN(C(=O)C4=CCCC4)C[C@@H]23)n1`, the figure is 34.9%; as for `CCN(CC)Cc1cn2c(n1)CN(Cc1c(C)noc1C)CC2`, 16.6%.
For `Cc1ccc(-c2nc(CN3CCOC(CN(C)C)C3)co2)cc1` (centres undefined), the INHIBITION is 58.5%.
For `COCCCNC(=O)c1c(C)noc1C(C)C` the value was -33.7%.
`CC(=O)NCC(=O)N1CCOC2(CCCN(c3ccc(C)nn3)C2)C1` (centres undefined): the INHIBITION is given as 8.74%.
For `CCN(CC)c1ccc2ccc(C(=O)NC3CC3)cn12` the value was 24.6%; for `Cc1nc(-c2ccsc2)ccc1C(=O)NCCN1CCOCC1`, 48.1%.
As for `CCCN1C[C@@H]2CC[C@H]1CN(Cc1ccc(Cn3cccn3)cc1)C2`, the INHIBITION worked out at -27.5%.
As for `CSCC(C)NS(=O)(=O)c1ccc(C)c(N(C)C)c1` (centres undefined), the INHIBITION was -37.7%.
For `Cc1noc(-c2cccnc2N2CCN(c3cnn(C)c3)CC2)n1` the value was -26.8%; for `O=C(c1scc2c1OCCO2)N1CCOC(Cc2ccc(F)cc2)C1` (centres undefined), 0.72%; for `CC(C)CN1CCO[C@H]2CCN(c3cnccn3)CC[C@@H]21`, 16.6%.
Turning to `Cc1ccccc1CN1CCN(c2ncnc3c2NC(=O)CN3)CC1`, the INHIBITION is given as -4.76%.
Take `Cn1nc(CN2CCCCC2)c2c1CN(C(=O)Nc1cccc(F)c1)C2`: the INHIBITION was found to be 79.6%.
With `CS(=O)(=O)NCC1CCCCN1C(=O)c1ccsc1` (centres undefined), the INHIBITION was 59.5%.
On to `Cc1ccc(Nc2nccc(C3CCN(CC(N)=O)C3)n2)nc1` (centres undefined), for which the INHIBITION is recorded as 88.1%.
As for `CN(C(=O)c1ccc(Cl)cc1)C1CCN(c2ccccn2)CC1`, the INHIBITION worked out at 3.73%.
As to `Cc1ncoc1C(=O)N1C[C@H]2CCC[C@@]2(COCC2CCOCC2)C1`, the INHIBITION is recorded as 44.4%.
Turning to `CC(C)c1nc(CN(C)C(=O)CCc2ccc3c(c2)OCO3)cs1`, the INHIBITION is on record as 19.4%.
As for `CC(=O)N1CC(C)CN(C(=O)c2cnccn2)c2ccccc21` (centres undefined), the figure is 60.7%; as for `O=C(CSCc1ccccn1)N(Cc1ccsc1)C1CC1`, 36.2%.
As to `CN1CC[C@H](c2nnc(Cc3c[nH]c4ccccc34)o2)C1`, the INHIBITION is listed as 24.9%.
For `CS(=O)(=O)CCC(=O)N(CCc1cccc(F)c1)C1CC1` the value was 40.7%; for `CN1CCN(CCOc2ccc(NC(=O)c3cnc[nH]3)cc2)CC1`, 1.04%.
As for `Cc1ccnc(C2(C)CCCN2S(=O)(=O)c2c(C)noc2C)n1` (centres undefined), the figure is 0.705%; as for `Cc1ccc(C(=O)N2CCC(n3cc(CO)nn3)CC2)cn1`, 55.9%.
For the compound `Cc1ccc(N2CCO[C@H]3CN(Cc4cnn(C)c4)C[C@H]32)nn1`, the INHIBITION stood at 25.6%.
In the case of `CCN1CCC(=O)N(C)Cc2cc(F)ccc21`, the INHIBITION was 35.8%.
On to `Cc1ccccc1C1(C(=O)NCCN2CCCC(C)C2)CCOCC1` (centres undefined), for which the INHIBITION came out at 49.8%.
For `COCC(=O)N1CCN(Cc2csc(-c3ncccn3)n2)CC1` the value was 38.9%; for `Cc1cc(C)n(C2CCN(S(C)(=O)=O)CC2)n1`, -0.232%; for `CCCc1nc(CN(CC)Cc2ccc(S(C)(=O)=O)cc2)no1`, -21.9%.
For `CC(NCC1CCN(CCO)CC1)c1cccc(Cl)c1` (centres undefined) the value was 40.4%; for `Cn1nc(C(=O)N2CCCCCC2)cc1NC(=O)c1ccccc1`, 26.4%; for `COc1cccc(-c2ncc(CN3C[C@H]4CC[C@@H](C3)N(C)C4=O)s2)c1`, 78.9%.
For `Cn1c(NCC(O)c2ccccc2F)c(C#N)c(=O)n(C)c1=O` (centres undefined) the value was -5.25%; for `c1coc(CN2CC[C@@H]3O[C@@H](COCC4CCOCC4)CC[C@@H]32)c1`, -30%; for `CCc1ccc(CN2CCC3(CC(C(=O)NCC(C)C)=NO3)C2)o1` (centres undefined), 32.5%.
Regarding `Cc1cnn(CC2CCCN2CC(=O)Nc2cc(C(C)C)no2)c1` (centres undefined), the INHIBITION is recorded as -35.7%.
As for `COc1c[nH]c(C(=O)Nc2nc(C(C)(C)C)cs2)cc1=O`, the figure is 29.4%; as for `COc1cc(N2CC[C@@H]3O[C@H](C(=O)N(C)C)C[C@@H]32)ncn1`, -20.1%.
For `Cc1cccc(N(CCC(N)=O)C(=O)c2cc(-n3cccn3)ccn2)c1` the value was 8.92%; for `Cc1ccc(CN(CCCn2ccnc2)Cc2cc(F)ccc2F)s1`, 88.1%; for `O=C(Nc1ccc(Br)cc1F)c1cc(CN2CCOCC2)on1`, -43.7%.
As for `CC(C)[C@@H]1CN(CCCOc2ccc(F)cc2)C[C@H]1NS(C)(=O)=O`, the figure is 54.5%; as for `O=C(O)c1csc(S(=O)(=O)N2CCCc3ccc(F)cc32)c1`, -9.67%.
On to `Cn1cc(C(=O)NCc2cncc3c2CCN(CC2CC2)C3)cn1`, for which the INHIBITION stood at 28.5%.
As for `c1cnc(N2CCC(c3cc4cccnc4[nH]3)CC2)nc1`, the figure is 23.2%; as for `CC(=O)c1cnc(N(C)Cc2cnc3ccccc3n2)nc1C`, 62.7%; as for `O=C(NC1CC1)[C@H]1C[C@H]2OCC[C@H]2N(Cc2ccc3ccccc3n2)C1`, 38.1%.
For `Cc1cnc(C)c(Oc2ccc(CN3CCCC3)cc2Cl)n1` the value was 89.4%.
As for `CC(C1CCN(Cc2ccc(OC(F)F)cc2)CC1)N1CCOCC1` (centres undefined), the figure is 33.7%; as for `CN(C)c1ccc(C(=O)N2CCCN(Cc3cscn3)CC2)nn1`, -31.8%; as for `Fc1cnc(N2CCOC3(CCN(Cc4ccsc4)CC3)C2)nc1`, 71.6%.
For `CCC[C@H]1CN(S(C)(=O)=O)C[C@@H]1NC(=O)c1ccc(COC)cc1`, the INHIBITION was found to be 23.9%.
As for `Cc1ccc(C(=O)NCCN2CCOCC2)c(=O)[nH]1`, the figure is -14.1%.
Take `c1cc(CNCC2CNc3ccnn3C2)cc(OC2CCCC2)n1` (centres undefined): the INHIBITION amounted to 60.7%.
Regarding `CN1CCC(c2cnc(NCc3nccn3C)cn2)CC1`, the INHIBITION was determined as 33.2%.
For the compound `COCC(=O)N1C[C@H]2CNC[C@@]2(C(=O)NCc2nc(C)cc(C)n2)C1`, the INHIBITION was determined as 1.45%.
For `Cc1ncc(-c2ccncc2)c(C2CCCN(C(=O)c3ccno3)C2)n1` (centres undefined) the value was 18.505%; for `OCC1CCCN1c1cc(NCc2cccs2)ncn1` (centres undefined), 31.3%.
Regarding `CCn1cncc1CNc1ccc(-c2nc(CC(C)C)no2)cn1`, the INHIBITION worked out at 52%.
As for `Cc1ccc(CN2CC[C@H]3CO[C@H](CN4CCN(C)CC4)[C@H]3C2)o1`, the figure is 45.7%.
As for `CN(C)Cc1ccccc1CN(C)C(=O)c1ccoc1`, the figure is 11.1%; as for `CC(C)(C)C(Cn1cccn1)NC(=O)c1ccco1` (centres undefined), 35.2%.
As to `O=C(c1ccno1)N1CCOC[C@H](Oc2ccc(C(F)(F)F)cc2)C1`, the INHIBITION is given as 50.2%.
As for `OCCNc1nccc(-c2c[nH]nc2-c2ccco2)n1`, the figure is -43.4%; as for `COCCC(=O)NCc1cccnc1-n1cnc2ccccc21`, 33.9%; as for `O=C(Cn1cnc2sccc2c1=O)NCCCc1nnc2ccccn12`, 28.3%.
As for `CCN1CCCC(O)(c2nc(C)c(CCOc3ccc(F)cc3)s2)CC1` (centres undefined), the figure is 59.3%.
For `O=C(c1cncs1)N1CCOCC(Cc2ccccn2)C1` (centres undefined) the value was 13.94%; for `Cc1cc(C(=O)NCCc2c(C)nn(C)c2C)nc(N2CCCCC2)n1`, -10.5%; for `Cc1occc1C(=O)NCC(=O)NCCCOc1ccc(F)cc1`, 54.5%.
`CN1CCCC1c1cncc(C(=O)NCCN2CCCC2)n1` (centres undefined): the INHIBITION came to -40.1%.
For `CO[C@H]1CN(C(=O)OC(C)(C)C)CC1NCc1ccoc1` (some centres undefined) the value was 66.5%.
Regarding `O=C(N[C@H]1CCCC[C@@H]1O)c1ccc(-c2nc3ccccc3[nH]2)cc1`, the INHIBITION is reported as 14.5%.
In the case of `CCn1cnnc1CN(C)Cc1nc(-c2cc(OC)ccc2F)oc1C`, the INHIBITION stood at 50.4%.
For `CCOCc1nc(-c2cccc(OC)c2OC)n(C2CCN(C)CC2)n1` the value was 21.2%.
Regarding `CSCCC1c2nc[nH]c2CCN1Cc1cc(Cl)ccc1O` (centres undefined), the INHIBITION turned out to be 70.6%.
With `Cc1ccc(CN(C)C(=O)CN2CCOC(Cn3cccn3)C2)o1` (centres undefined), the INHIBITION came out at 11.6%.
For `CCC1(C)Cc2ccccc2-c2nc(NCCCO)nc(O)c21` (centres undefined) the value was 28.4%.
For `Cc1cc(S(=O)(=O)N2CCCc3cc(F)c(F)cc32)sc1C(=O)O` the value was 33.7%.
With `COc1ccnc(N2CCCN(Cc3ncc(C(C)C)o3)CC2)n1`, the INHIBITION is 9.76%.
For `CCOC(CC)C(=O)NCCC(=O)N1CCN(c2ncccn2)CC1` (centres undefined) the value was -18.2%.
As for `COc1ccc(N(C(=O)c2cnc(C)cn2)C(C)C)cc1F`, the figure is 62.4%; as for `Cn1ncc(Cl)c1C(=O)N1CCC(c2nnsc2S(C)(=O)=O)CC1`, -9.2465%.
As for `CCOCC1CN(C(=O)c2cscn2)Cc2nnn(CC3CC3)c21` (centres undefined), the INHIBITION was 13.6%.
Take `Cc1ccc(C2COCCN2C(=O)c2ccc(F)c(F)c2)o1` (centres undefined): the INHIBITION worked out at 44.9%.
For `COC(=O)N1CCN(Cc2ccccc2Cl)CC1` the value was 33.7%; for `Cc1cnc(C)c(N2CCC(c3nccn3Cc3cscn3)CC2)n1`, 8.51%; for `Cc1cccc(NC(C)C(=O)Nc2nccs2)c1` (centres undefined), 79.8%.
For `COCCN1CCC(CN(C)c2nc3c(s2)c(C)nn3C)CC1` the value was 64.4%; for `CCc1nc(N)nc(N2CCCC3(CCOCC3)C2)c1C`, 50%; for `CN1C(=O)CCC12CCC(NCc1ccsc1)CC2` (centres undefined), 8.74%.
For `CCN1CCCC(O)(c2nc(C)c(CCOc3ccccc3F)s2)CC1` (centres undefined) the value was 7.52%.
As to `c1ccc(-c2cnc(CN(Cc3cccnc3)CC3CCCO3)o2)cc1` (centres undefined), the INHIBITION is on record as -5.26%.
As for `CC(C)=CCCC(C)CN1CCC(n2cc(C(C)(C)O)nn2)CC1` (centres undefined), the figure is -94.3%; as for `O=C(NCC1CC1)[C@@H]1CCO[C@@H]2CCN(Cc3ccsc3)C[C@H]21`, -9.71%.
In the case of `COc1ncc(CN2CCC3(CCCN(CC4CCC4)C3)C2)cn1` (centres undefined), the INHIBITION was 17.8%.
As for `CS(=O)(=O)N1CCC2(CC1)COC(COc1cccnc1)C2` (centres undefined), the figure is -52.3%; as for `COC(=O)CCC(=O)N1CCCC2(CCCN2Cc2cccc(F)c2)C1` (centres undefined), 37.6%.
As for `CCCc1nc(CN2CCCC(c3noc(C4CC4)n3)C2)no1` (centres undefined), the INHIBITION was 4.71%.
As to `Cc1csc2ncnc(N3CCCC(Cn4cc(C(C)(C)O)nn4)C3)c12` (centres undefined), the INHIBITION is listed as 48.5%.
